# Pf growth 96h: Primary qHTS for delayed death inhibitors of the malarial parasite plastid, 96 hour incubation | P. falciparum luciferase reporter growth, 96 h | Potency, µM (highest dose often 28.7 µM), for inactives: at the highest dose activity change, negative = inhibition, usual class: inhibitors | actives 6.9% (n = 320,000); also: potency is read from the fitted curve at half-maximal effect; % is scaled to controls: 0 for no effect and ±100 for the full control effect
#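 Erythrocytes infected with luciferase-expressing P. falciparum were dispensed at 2% hematocrit and 0.05% parasitemia (final), then incubated with compounds 96 hours at 37 C in 5% CO2. Luminescence after detection reagent addition reported growth.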
# Pf growth 48h: Primary qHTS for delayed death inhibitors of the malarial parasite plastid, 48 hour incubation; P. falciparum luciferase growth in erythrocytes, 48 h; Potency, µM (highest dose often 28.7 µM), inactives show at the top dose activity change, negative = inhibition, actives largely listed as inhibitors; actives 5.9% (n = 310,000); also: potency is read from the fitted curve at half-maximal effect; % is scaled to controls: 0 for no effect and ±100 for the full control effect
#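 Here the parasites carry a stable luciferase gene and grow inside erythrocytes in Albumax-based RPMI medium with compound for one erythrocytic cycle. Activity is scored as loss of luminescent signal.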
# Shiga toxin inh: A qHTS for Small Molecule Inhibitors of Shiga Toxin. inhibition, % at 38.7 µM. Vero cells, Shiga toxin protein synthesis inhibition reporter. AID 2315, 2010. actives 9.2% (n = 290,000); in the data active = inhibition mostly above about 28%, no sharp cut-off; inactive = mostly below about 43%; also: 0% is about no effect
# Lassa entry inh: qHTS for Inhibitors of binding or entry into cells for Lassa Virus; Lassa virus pseudotype entry inhibition, cell reporter; AID 540256, 2011; Potency, µM (series often up to 37.9 µM), without a hit: at the highest dose activity change, negative = inhibition, usual class: inhibitors; actives 1.2% (n = 300,000); calls by dose curve; tested in HEK293 cells; also: potency is read from the fitted curve at half-maximal effect; % is scaled to controls: 0 for no effect and ±100 for the full control effect; nearly all actives have a fitted effect of over 50% in size
# Cycloheximide cs: Cycloheximide Counterscreen for Small Molecule Inhibitors of Shiga Toxin. actives 12% (n = 300,000). max response, %. cell reporter, cycloheximide protein synthesis inhibition counterscreen; in the data active = max response mostly above about 13%, no sharp cut-off; inactive = mostly below about 14%; also: read at 38.3 µM for the half of the compounds with a filed dose; 0% is about no effect
# Marburg entry inh: qHTS for inhibitors of binding or entry into cells for Marburg Virus. Marburg virus pseudotyped entry inhibition, cell reporter. Potency, µM (series often up to 37.8 µM), inactives show top-dose activity change, negative = inhibition, most hits filed as inhibitors. actives 1.8% (n = 300,000). AID 540276, 2011; calls by dose curve; tested in HEK293 cells; also: potency is read from the fitted curve at half-maximal effect; % is scaled to controls: 0 for no effect and ±100 for the full control effect
# * = called active by the depositor; ? = inconclusive; · = not tested or not shown; [ ] = another dose, or the depositor's remark. Most compounds without a hit are left out; they make up all but 19% or so of the library. Unless noted, calls follow the shape of the dose curve; as a rule, active = well fitted inhibition curve with a large enough effect; inconclusive = small, poorly fitted or top-dose-only effect, or another doubt; inactive = no such curve, though single readings can be large or run the other way.
SMILES,Pf growth 96h,Pf growth 48h,Shiga toxin inh,Lassa entry inh,Cycloheximide cs,Marburg entry inh
Cc1ccc(C)c(S(=O)(=O)NCc2ccc(C(=O)N3CCCCCC3)cc2)c1,7.38µM*,?,0.8,-22.2%,2.2,?
C=C(C)COc1ccc(-c2[nH]ncc2-c2ccc(OC)c(OC)c2)c(O)c1,2.33µM*,1.85µM*,-10.7,1.26µM*,3.5,1.58µM*
Cc1oc2c(c1C(=O)Nc1ccccc1Br)C1=NCCN1C=N2,·,·,·,10.5%[46.1 µM],·,·
CC(CNC(=O)c1ccc(-c2ccccc2)cc1)CN(C)C (stereo unspecified),0.0%,-11.9%,-11.8,6.5%,1.6,?
COCC(=O)NCc1ccc2c(c1)cc(C)n2C,4.65µM*,-5.2%,-10.5,28.2%,1.1,?
CCCn1c(SCC(=O)Nc2cccc(C)n2)nnc1C(C)C,7.2%,56.8%,13.1,8.0%,7.4,15.1%[46.1 µM]
COc1ccc(NC(=O)C23CC4CC(C2)CC(n2cnc(Br)n2)(C4)C3)cc1Cl,?,·,-12.7,-1.0%,-3.6,-23.5%
COc1ccc(S(=O)(=O)Nc2nncs2)cc1,·,-23.7%,13.1,6.9%,-1.6,22.3%[46.1 µM]
Cc1c(S(=O)(=O)N2CCN(C(c3ccccc3)c3ccccc3)CC2)c(=O)n(C)c(=O)n1C,2.33µM*,1.65µM*,11.8,·,-2.9,·
C=CCn1cc(C(=O)NCCCOCC)c(=O)c2cc(S(=O)(=O)N(CC)CC)ccc21,7.3%,?,-7.3,6.51µM*,-6.3,-3.9%
COc1cccc(/C=C/C(=O)OCCN2C(=O)c3ccccc3C2=O)c1,-0.1%,-9.0%,22.3,·,4.9,·
Cc1onc(-c2c(Cl)cccc2Cl)c1C(=O)N1CCN(c2ccccc2)CC1,0.0%,?,-7.4,·,-6.0,·
Cc1cc(C)nc(Sc2nc(Nc3ccccc3)nc(Sc3nc(C)cc(C)n3)n2)n1,?,?,-4.0,-5.9%,6.6,?
Cc1cc2cc(CNC(=O)COc3ccccc3)ccc2n1C,-1.9%,-0.6%,-2.3,·,-3.5,·
COCC(C)N=C1NN=C(c2c[nH]c3ccccc23)CS1 (stereo unspecified),0.0%,138.8%,53.4*,5.2%,63.7*,15.9%
O=C(Cc1cccs1)N/N=C\c1ccc(O)cc1,112.5%,13.9%,50.7*,·,32.4*,·
COCC(C)NC(=O)c1nn(Cc2ccccc2)c(=O)c2ccccc12 (stereo unspecified),-9.6%,4.8%,-16.4,-15.5%,-4.8,?
O=C(CNCC1CCCO1)Nc1ccc(N2CCCCCC2)cc1 (stereo unspecified),0.262µM*,-8.8%,42.9*,-37.8%[14.3 µM],22.6*,-21.5%
COc1ccccc1/C=C/C(=O)/C=C/c1ccccc1O,?,?,139.2*,?,99.4*,?
Cc1ccc(OCC(=O)N2CCCCCC2)c(C)c1,·,24.4%,36.8,6.7%,10.4*,?
O=C(Nc1ccccc1C(=O)NC(Cc1ccccc1)C(=O)NC1CCCCC1)c1ccccc1 (stereo unspecified),?,10.4µM*,-4.8,-25.2%,-1.5,-1.3%
CCOC(=O)N1CCN(C(=O)C2CCN(Cc3cccc(OCc4ccccc4)c3)CC2)CC1,4.65µM*,5.4%,-8.5,-3.6%,-2.4,-22.9%
CSCCC(NC(=O)c1ccccc1Cl)C(=O)N(C)Cc1cccs1 (stereo unspecified),7.6%,-25.0%,-1.6,-12.0%,-2.3,-23.4%
CCc1ccc(N2C(=O)c3cc(N4CCOCC4)c([N+](=O)[O-])cc3C2=O)cc1,7.38µM*,4.3%,17.5,3.1%,-3.1,-23.1%
Cc1ccc(NC(=O)COc2ccccc2CNC(C)(C)CC(C)(C)C)cc1,·,7.38µM*,-11.0,·,-0.5,-2.0%
SMILES,Pf growth 96h,Pf growth 48h,Shiga toxin inh,Lassa entry inh,Cycloheximide cs,Marburg entry inh
C#CCOCCOCCOCCNc1nc(N2CCOCC2)nc(N2CCN(C(=O)CCCCCCCCCCNC(=O)[C@H](CO)n3cc(CCCCCN)nn3)CC2)n1,0.828µM*,0.329µM*,·,·,·,·
COc1cc(/C=C(\C#N)c2nc3ccccc3[nH]2)ccc1OC(=O)c1ccco1,20.1%,58.2%,42.9*,0.4%,47.8*,?
Cc1ccccc1-c1ocnc1C(=O)Nc1ccccc1NC(=O)c1ccccn1,-21.6%,0.0%,-6.4,?,5.4,?
CCCCCCc1ccc(N2C[C@H](Cc3ccccc3)[C@@H](CC(=O)NCc3ccc(OC)cc3)C2=O)cc1,?,-63.2%,-5.9,·,1.4,·
O=C(Nc1ccccc1Br)C1CCCN1S(=O)(=O)c1cccc2nsnc12 (stereo unspecified),?,-1.9%,12.9,·,-1.5,·
COC(=O)CNc1nc(Cl)nc(NC2CCCCC2)n1,5.22µM*,45.0%,11.4,·,10.1,·
CC(Cc1ccccc1)C(=O)NCc1nc2ccccc2s1 (stereo unspecified),9.8%,57.4%,30.0*,-1.7%,19.1*,1.3%
COc1cc2nc(SCC(=O)NC3CC3)n(CCC3=CCCCC3)c(=O)c2cc1OC,·,·,·,·,·,-1.0%
CC(c1ccccc1)C(Cc1nc2ccccc2[nH]1)c1nc2ccccc2[nH]1 (stereo unspecified),-17.3%,7.38µM*,-3.1,·,-1.5,·
CCOC(=O)[C@H]1[C@H]2COc3ccc(C)cc3[C@@H]2N2C(=O)CN(Cc3ccc(OC)cc3)C(=O)[C@@]12C,?,?,·,·,·,3.9%
O=C(/C=C/c1c(Cl)cccc1Cl)NCc1ccco1,27.3%,8.4%,-8.0,5.4%,13.2,?
O=C(COC(=O)c1c(F)cccc1Cl)NC1CCCCC1,93.2%,114.0%,·,?,·,?
Cc1ccccc1OCc1nc2c3cnn(-c4ccccc4Br)c3ncn2n1,·,·,·,11.5%[46.1 µM],·,16.2%[46.1 µM]
CC(C)CNC(=O)c1ccccc1NC(=O)CN(c1ccccc1)S(=O)(=O)N(C)C,-1.2%,10.4µM*,-8.0,-28.3%,-0.2,-6.2%[46.1 µM]
Cc1occc1C(=O)NNC(=S)NCc1ccc(Cl)cc1,18.2%,31.3%,27.5,·,27.8*,·
Clc1cc2nc(-c3cccnc3Cl)[nH]c2cc1Cl,145.9%,95.7%,105.4*,-3.7%[46.1 µM],29.4*,-7.5%[46.1 µM]
COC(=O)/C=c1/s/c(=C(\C#N)C(=O)NCc2ccco2)n(-c2ccccc2)c1=O,6.57µM*,-11.4%,-11.5,0.2%,-7.4,-4.1%
Cc1ccc2c(c1)C1(OCCO1)C(=O)N2,-1.5%,·,-1.8,11.4%,3.0,19.2%[46.1 µM]
CCOc1ccc(CNC(=S)N/N=C/c2ccc(OC)c(OC)c2)cc1,7.6%,14.5%,-8.8,2.82µM*,-3.7,-72.1%
Cc1cc(C)n(CC(O)COc2ccccc2C)n1 (stereo unspecified),10.1%,6.8%,-5.7,0.1%,4.6,10.8%[46.1 µM]
CC1(C)Cc2ccccc2C(/C(=N\Nc2cccc(Cl)c2)C(N)=O)=N1,9.3%,5.86µM*,-2.9,?,8.7,?
O=C(COC(=O)c1ccccc1N1C(=O)C2C3CCC(C3)C2C1=O)c1ccccc1 (stereo unspecified),2.33µM*,16.4%,-7.3,1.0%,0.7,24.5%
